Screening results (PubChem)
This excerpt belongs to a sample that is enriched for hits.
Dicer processing = inhibitors of human Dicer processing of pre-microRNA | Q9UPY3 | cat-ELCCA pre-miR-21 Dicer processing, chemiluminescence; hits give high values | z-score at 25 µM | actives 6% (n = 47,000) | AID 1347074; in the data active = z-score above about 3, passing the limit was not always enough;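 also: higher signal means more uncleaved substrate so more Dicer inhibition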
A number is an active result; n = inactive; ! = not confirmed by another sample.

SMILES | Dicer processing
CCOc1ccc(S(=O)(=O)Nc2ccc3oc(C)c(C(=O)OCCOC)c3c2)cc1 | n
Cc1c(C(=O)O/N=C(\N)c2ccc(C(C)(C)C)cc2)sc2cc(C(C)(C)C)sc12 | n
CCOCCOC(=O)C1=C(C)NC2=C(C(=O)CC(c3ccc(Cl)cc3)C2)C1c1ccc(F)cc1 (centres undefined) | 4.2
O=C(c1cnc2cc(-c3ccc(Cl)cc3)nn2c1)c1cc(F)ccc1O | n
CCC(C)(C)NC(=O)Nc1ccc(C)c(NC(=O)NC(C)(C)CC)c1 | n
Cn1c(=O)c2c(nc(Sc3nnc(N)s3)n2C)n(C)c1=O | 3.15
Cc1ccc(C)n1-c1ccsc1C(=O)NNC(=O)/C=C/c1ccccc1 | n
Cc1ccc(C(=O)Nc2nc(-c3ccc(C)c(Cl)c3)c(C)s2)cc1 | n
COc1cc2ncnc(NCCO)c2cc1OC | n
COc1ccc(/C=C/c2nc(-c3ccccn3)no2)cc1OC | n
Cc1c(NS(=O)(=O)c2ccccc2)cc(Cl)c(O)c1C | n
CCN(CC)CCC#CC(OC)(c1ccccc1)c1ccccc1 | n
Cc1cc(O)c(C(C)C)cc1NS(=O)(=O)c1ccccc1 | 4.2
COc1cc(CNCCSc2nnnn2C)ccc1OCc1ccc(Cl)cc1 | n
O=C(O)c1ccc(N2C(=O)CC(N3CCOCC3)C2=O)cc1 (centres undefined) | n
O=C(Nc1ccc2oc(-c3ccccc3F)nc2c1)c1ccc([N+](=O)[O-])o1 | n
Cc1ccc(C2Nn3c(C)nnc3SC2C(=O)N2CCOCC2)cc1 (centres undefined) | n
O=S(=O)(c1ccccc1)C1CC1(Cl)Cl (centres undefined) | n
Cc1c(C)n(C(=O)CSc2ccccn2)c2ccccc12 | n
Oc1ccccc1CNc1nc2c(s1)CCc1ccccc1-2 | 4.3
S=c1[nH]nc2nc3c4ccccc4c4ccccc4c3nn12 | 4.9
CCOC(=O)C1CCCN(C(=O)Cn2cnc3c2c(=O)n(C)c(=O)n3C)C1 (centres undefined) | 7.2
COc1ccc(-c2ccc(=O)[nH]n2)cc1 | n
COCc1cc(=O)[nH]c(-c2cccc(C)c2)n1 | n
Cc1cc(Oc2ccnc3cc(Cl)ccc23)cc(C)c1Cl | n
SMILES | Dicer processing
COc1ccc(C(=O)CSc2nc(C)cc(C)n2)cc1C | n
Brc1cccc2c1NC(c1ccncc1)C1CC=CC21 (centres undefined) | n
COc1ccc(OC)c(S(=O)(=O)N2CCC(C)CC2)c1 | n
CCOC(=O)C1=C(C)NC2=C(C(=O)CC(c3ccc(Cl)cc3)C2)C1c1ccc(OCC)cc1 (centres undefined) | 3.37
O=C(/C=C/S/C=C/C(=O)c1ccc(F)cc1)c1ccc(F)cc1 | n
O=C(CSc1nc(-c2ccccc2)cs1)c1ccccc1 | n
O=C1C2ON(c3ccccc3)C(c3cccnc3)C2C(=O)N1c1ccc(Br)cc1 (centres undefined) | n
CSc1ccccc1NC(=O)c1nn2c(c1Cl)NC(c1ccco1)CC2C(F)(F)F (centres undefined) | 4.4
Cc1oc(-c2ccc(Cl)cc2)cc1C(=O)/C(C#N)=C/Nc1ccc(Cl)cn1 | n
Oc1ccccc1-c1ccnc2cc(-c3ccccc3)nn12 | 4.43
N#CCCn1nc(Nc2ccccc2)n(-c2ccccc2)c1=S | n
COc1ccc(S(=O)(=O)N2CCSC2c2ccccc2Cl)cc1 (centres undefined) | 3.32
Cc1nc(N2C(=O)c3oc4ccccc4c(=O)c3C2c2cccc(O)c2)sc1C (centres undefined) | n
COc1ccc(C2Nc3ccccc3NC3=C2C(=O)CC(c2cccs2)C3)cc1Br (centres undefined) | n
COc1ccc(Oc2coc3cc(OC(=O)c4ccco4)ccc3c2=O)cc1 | n
O=C(O)c1ccc(S(=O)(=O)NC2CCS(=O)(=O)C2)cc1 (centres undefined) | n
O=C(O)C1c2ccccc2Oc2ccccc21 | n
N#Cc1c(NC(=O)c2ccccc2)sc2c1CCCCC2 | 3.2
NNC(=S)NCCc1ccc(Cl)cc1 | 4.5
Cc1ccc(N2C(=O)/C(=C\c3coc4cc(C)cc(C)c4c3=O)SC2=S)c(C)c1 | n
Cc1cc(C)cc(OCCCCc2c(C)n[nH]c2C)c1 | n
O=C(CSC1=NCCCCC1)c1ccc([N+](=O)[O-])cc1 | n
CC(C)(C)c1ccc(-c2nc3ccccc3c(=O)o2)cc1 | n
CC1=CC(C)(C)N(C(=O)NC2CCCCC2)c2cc(C)ccc21 | n
O=C1c2cccc3c(N4CCOCC4)ccc(c23)C(=O)N1c1cc(Cl)ccc1O | 8.3
SMILES | Dicer processing
CC(C)(CC(=O)O)CC(=O)Nc1ccc2ccccc2n1 | n
COC(=O)C(C)Sc1nnc(-c2ccc(Br)cc2)o1 (centres undefined) | n
CC1=C(C#N)C(c2ccc(Br)cc2)C2=C(CCCC2=O)N1 (centres undefined) | n
C=CCNc1nc(C)nc2c1sc1nc3c(cc12)COC(C)(C)C3 | n
COc1cc(OC)c2nc(C)c3c(c2c1)N(c1cccc(C(F)(F)F)c1)CC3 | n
O=S(=O)(NC1CCN(Cc2ccccc2)CC1)c1cc(Cl)c(Cl)cc1Cl | n
CC(C)(C)c1ccc(C2Nc3cccc4cccc(c34)N2)cc1 | 5
CCCc1ccc(-n2[nH]nnc2=S)cc1 | n
COc1ccc(C(=O)Oc2ccc3c(=O)c(Oc4ccccc4Br)coc3c2)cc1 | n
O=C(NC1CCCC1)c1nn2c(c1Cl)NC(c1ccccc1)CC2C(F)(F)F (centres undefined) | n
N#Cc1c2c(c(Sc3nc4ccccc4[nH]3)n3c1nc1ccccc13)CCCC2 | n
Cc1c(C(=O)CN2CCN(c3ccc(C(F)(F)F)cn3)CC2)sc2ccc(Cl)cc12 | n
CC1(C)CC(=O)C2=C(C1)Nc1nc(-c3cccc(Cl)c3)nn1C2c1ccc2c(c1)OCO2 (centres undefined) | n
CCCCC(Nc1ncnc2ccc(Br)cc12)C(=O)O (centres undefined) | 3.9
CC(C)(C)c1ccc(C(=O)O)cc1[N+](=O)[O-] | n
COc1ccccc1/C=C1\N=C(SC)SC1=O | n
CC(C)(C)NC(=S)Nc1ccccc1C(F)(F)F | n
Clc1ccc(CN2CCN(C3CCCC3)CC2)cc1 | n
Cc1ccnc(NS(=O)(=O)c2ccccc2)c1 | n
Cc1ccc2cc(-c3noc(-c4cccs4)n3)c(=O)[nH]c2c1 | n
O=C1/C(=C/c2ccc(Cl)cc2)C(c2ccccc2)Oc2ccccc21 (centres undefined) | n
CCOC(=O)C1=C(Nc2ccc(OC(=O)c3ccccc3Cl)cc2)C(=O)N(C(C)(C)C)C1 | n
CCOC(=O)C(=CNc1cc(C(C)(C)C)nn1C)C(=O)OCC | n
O=C(CN1C(=O)C2CCCCC2C1=O)N1CCN(Cc2ccc3c(c2)OCO3)CC1 (centres undefined) | n
CC1CCN(C(=O)c2nn3c(c2Cl)NC(c2ccco2)CC3C(F)(F)F)CC1 (centres undefined) | 4
SMILES | Dicer processing
Fc1cc(Br)c(-n2cccc2)c(Br)c1Cl | n
O=C(NC1CCCC1)c1cc2n(n1)C(C(F)(F)F)CC(c1ccc(Br)cc1)N2 (centres undefined) | 4.4
O=C1NC(c2ccccc2OCc2ccccc2)Nc2sc3c(c21)CCCC3 (centres undefined) | n
O=C1c2oc3ccccc3c(=O)c2C(c2cccc(Br)c2)N1c1ccccn1 (centres undefined) | n
COc1ccc(S(=O)(=O)n2ccnc2)cc1C | n
CCOC(=O)c1c(NC(=O)CNC(C)(C)C)sc2c1CCCCC2 | n
CN(C)/C=C1/N=C(c2ccccc2)OC1=O | n
COc1cc(-c2ccc(=O)[nH]n2)ccc1OC(F)F | n
O=C(CSc1ccc2ccccc2n1)Nc1nsc(-c2ccccc2)n1 | n
COc1cc2c(cc1OC)C(c1ccc(Cl)cc1Cl)NC(=O)C2 (centres undefined) | n
COc1ccc(C(c2ccc(N(C)C)cc2)c2ccc(N(C)C)cc2)c(C)c1C | 3.2
